# Screening data as filed in PubChem.
# An excerpt weighted towards active compounds, which were near 7.1% of everything screened.
# SW480 rereplic = A quantitative high throughput screen for small molecules that induce DNA re-replication in SW480 colon adenocarcinoma cells | SW480 DNA re-replication, Hoechst DNA content imaging, 48 h | Potency, µM (series often up to 46.1 µM), inactives show at the top dose re-replication activation, actives largely listed as activators | 1.8% of 340,000 active; also: potency is read from the fitted curve at half-maximal effect; % of control where 0% means no effect; nearly all actives have a fitted effect of over 55% in size
#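 First, 250 cells per well were seeded. Next, compound or vehicle (23 nL) was pinned in, plates sat 48 hr at 37 C. Finally Hoechst was added for 40 min before fluorescence scanning.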
# IL1B secr inh = qHTS for Inhibitors of Inflammasome Signaling: IL-1-beta AlphaLISA Primary Screen | THP-1 LPS/ATP IL-1B secretion, AlphaLISA, 16 h; hits give low values | activity change, % at 57.5 µM | 4.7% of 360,000 active | AID 743279, 2014; in the data active = activity change below about -50%; inconclusive = mostly about -30% to -49%; also: % is scaled to controls: 0 for no effect and ±100 for the full control effect
#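 Secreted IL-1B measured by AlphaLISA bead assay after 16 h compound exposure of THP-1 cells; compounds (final up to 57.5 uM) added 1 h before LPS (250 ng/mL) and ATP (1.25 mM) stimulation; lower signal means less secretion.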
# PINK1 modulator = A Quantitative High throughput Screen to Identify Chemical Modulators of PINK1 Expression; 0.2% of 410,000 active; PINK1 immunofluorescence, high-content cytometry, 24 h; Potency, µM (top dose mostly 76.6 µM), for inactives: top-dose activation (PINK1 increase), actives largely listed as activators; active = well fitted activation curve with a large enough effect; inconclusive = small, poorly fitted or top-dose-only effect; cell line not stated here; also: potency is read from the fitted curve at half-maximal effect; % of control where 0% means no effect; nearly all actives have a fitted effect of over 65% in size
#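 A stable cell line was treated with compounds at 5 concentrations for 24 hours, with CCCP as control. PINK1 levels and mitochondrial localization were measured by immunofluorescence with mitochondrial, cell and nuclear markers after fixation, read by laser-scanning cytometry.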
# MCF10A rereplic = A quantitative high throughput screen for small molecules that induce DNA re-replication in MCF 10a normal breast cells. AID 624296, 2012. MCF 10A DNA re-replication, Hoechst nuclear intensity, 48 h. 2.9% of 350,000 active. Potency, µM (titrated, usually from 46.1 µM), without a hit: at the top dose activity, positive = re-replication, actives largely listed as activators; also: potency is read from the fitted curve at half-maximal effect; % of control where 0% means no effect; nearly all actives have a fitted effect of over 50% in size
# ATXN2 expr inh = Primary qHTS for Inhibitors of ATXN expression; Potency, µM (series often up to 57 µM), without a hit: at the top dose activity change, negative = inhibition, usual class: inhibitors; HEK-293 ATXN2-luciferase reporter, luminescence, 24 h; 0.72% of 360,000 active; also: potency is read from the fitted curve at half-maximal effect; % is scaled to controls: 0 for no effect and ±100 for the full control effect; nearly all actives have a fitted effect of over 55% in size
#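 qHTS (up to 57 uM final) was run with 24 h compound exposure of reporter cells at 37 °C. Each well was multiplexed: SteadyGlo luminescence measured ATXN2-luciferase expression after a fluorogenic Gly-Phe-AFC viability readout (25 uM final).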
# ATXN viability = Viability Counterscreen for Primary qHTS for Inhibitors of ATXN expression | S2 cells (HEK-293 line with an ATXN2-luciferase reporter) viability, CellTiter-Fluor protease fluorescence, 24 h | Potency, µM (series often up to 56.7 µM), hits mostly cytotoxic | 0.49% of 400,000 active | AID 651635, 2014; also: potency is read from the fitted curve at half-maximal effect; nearly all actives have a fitted effect of over 40% in size
# * = called active by the depositor; i = inactive; ? = inconclusive; . = not tested or not shown; [ ] = another dose, or the depositor's remark. Unless noted, calls follow the shape of the dose curve; as a rule, active = well fitted curve in the direction sought with a large enough effect; inconclusive = small, poorly fitted or top-dose-only effect, or another doubt; inactive = no such curve, though single readings can be large; an effect the other way counts as inactive or inconclusive.
SMILES,SW480 rereplic,IL1B secr inh,PINK1 modulator,MCF10A rereplic,ATXN2 expr inh,ATXN viability
COc1cc2sc3ccc(-c4ccc5[nH]ccc5c4)cc3c(=O)c2cc1OC,?,-16,2%,17%,66%,i
COc1cc(CN2CCc3ccccc3C2)ccc1O,?,-90*,-2%,?,.,18µM*
COc1cccc(CNC(=O)CCC2CCCN(C(=O)c3cc4ccccc4o3)C2)c1 (configuration not stated),?,-90*,-1%,-4%,-5%,i
Cc1ccccc1NC(=O)Cn1nnc(C(=O)NCc2ccco2)c1N,15µM*,15,12%,?,-4%,?
CCCn1c2ccccc2c2cnn(CC(=O)N(Cc3ccccc3)C(C)C)c(=O)c21,.,.,1%,.,-23%,i
COc1ccc(CCCC(=O)NCc2ccccc2)cc1C,?,0,9%,8.2µM*,-7%,?
COc1ccc(C(CCN2CCCCC2)c2c(OC)cc(OC)c3c(-c4ccccc4)cc(=O)oc23)cc1 (configuration not stated),1.6µM*,-11,0%,?,?,22µM*
COc1ccc2c(c1)CCc1cnc(-n3ncc(C(=O)NCc4cc(C)no4)c3C3CC3)nc1-2,.,.,0%,.,.,i
O=C(Nc1c(Cl)cccc1Cl)c1cc(=O)n(Cc2ccccc2)c(=O)[nH]1,-3%,9,10µM*,-2%,1%,i
CCc1ccccc1NC(=O)c1ccccc1Sc1ccc([N+](=O)[O-])cc1Cl,-3%,-55*,0%,1%,-18%,i
COc1ccc(Cl)cc1NC(=O)c1nnn(CC(=O)Nc2ccc(OC)c(OC)c2)c1N,3%,-2,0%,0%,.,i
Cc1ccc(-c2nn(-c3ccc(F)cc3F)c3c2cnc2c(F)cccc23)cc1,.,.,1%,.,10%,i
CS(=O)(=O)c1ccc2nc(N)sc2c1,-4%,4,-2%,0%,-13%,i
CN(C)CCN(C(=O)c1ccc2c(c1)OCCO2)c1nc2ccc(Cl)cc2s1,8%,-21,-2%,1%,-3%,i
CC1CCC(=C(C#N)C(=O)Nc2cccc(Cl)c2)CC1 (configuration not stated),-18%,-87*,.,?,-7%,i
O=C(Nc1cccnc1Cl)c1cc([N+](=O)[O-])ccc1Cl,?,-63*,1%,?,42%,i
c1ccc(-c2cc3c(N4CCOCC4)ncnc3s2)cc1,?,-62*,1%,13µM*,-13%,i
CCc1noc(C)c1C(=O)OC(C)C(=O)c1c(C)[nH]c2ccccc12 (configuration not stated),-6%,-6,2%,-1%,.,i
COc1cc(C(=O)NCc2ccc3c(c2)CCN3C(=O)c2ccncc2)cc(OC)c1OC,.,.,2%,.,.,.
CC(C)(C)[C@@H]1CCC(=O)N(CC[C@H](N=[N+]=[N-])c2ccccc2)CC1,-1%,-24,1%,21µM*,10%,?
COC(=O)c1ccc(OCC2c3cc(OC)c(OC)cc3CCN2C(=O)c2ccco2)cc1 (configuration not stated),-7%,-53*,-3%[38.3 µM],?,-28%,i
CC(C)c1ccc(Nc2nc(Nc3ccc(Cl)cc3)nc(N3CCOCC3)n2)cc1,.,.,-1%,.,.,.
O=C(COc1ccccc1/C=C1\SC(=S)NC1=O)Nc1ccc(F)cc1,?,-16,32µM*,1.5µM*,?,?
COc1ccc(C(=O)Nc2ccc3nc(SCC(=O)N(C)c4ccccc4)sc3c2)cc1,.,.,-1%,.,?,?
CCOc1ccc(C(=O)c2cn(CC(=O)Nc3ccc(Cl)cc3)c3cc4c(cc3c2=O)OCCO4)cc1,.,.,2%,.,-23%,?
SMILES,SW480 rereplic,IL1B secr inh,PINK1 modulator,MCF10A rereplic,ATXN2 expr inh,ATXN viability
Nc1ccc2c(c1)CN1C(=O)c3ccccc3C1=N2,.,.,.,.,13µM*,?
COc1ccc(CN(Cc2cc3ccc(C)cc3[nH]c2=O)Cc2nnnn2C2CCCC2)cc1,16%,-58*,?,16%,-11%,?
COc1cc(CNCc2ccco2)ccc1OCc1ccccc1,1%,?,2%[38.3 µM],13%,0%,i
COc1ccc(-c2[nH]ncc2/C=N\NC(=O)c2ccc(C(C)(C)C)cc2)cc1OC,4%,0,4%,14%,60%,i
CC(=O)N(Cc1ccc(F)cc1)C1=C(NCCc2ccccc2)C(=O)c2ccccc2C1=O,6.3µM*,-79*,-1%,?,13µM*,28µM*
CCOc1cccc(CNCCO)c1OCc1ccc(Cl)cc1,14%,-55*,7%,-1%,-17%,i
COc1cc(OC)c(OC)cc1CN1CCC(n2cc(C(=O)N3CCCCC3)nn2)CC1,.,.,1%,.,.,i
CC1CCCN(c2nc(-c3cccnc3)nc3scc(-c4ccccc4)c23)C1 (configuration not stated),1%,-61*,28µM*,23µM*,1%,i
COc1ccc(CCNC(=O)Cn2cc(S(=O)(=O)Cc3ccccc3F)c3ccccc32)cc1OC,.,.,-2%,.,.,.
COc1ccccc1OC(C)C(=O)Nc1ccc(-c2nc3ccccc3s2)cc1 (configuration not stated),.,.,4%,.,50%,i
CCOC(=O)c1ccc(S(=O)(=O)NCC(c2ccc(N(C)C)cc2)c2c[nH]c3ccccc23)cc1 (configuration not stated),-3%,3,1%,0%,-15%,i
CCc1c(C)sc2c1CCN(Cc1ccccc1F)C2c1ccccc1 (configuration not stated),.,.,?,.,0%,?
O=C(CCl)N1CCN2C(=O)c3ccccc3C12c1ccc(Cl)cc1 (configuration not stated),?,-95*,-1%,23µM*,?,.
CC(C)c1ccc(NC(=O)C2CCN(S(=O)(=O)c3cccc4nsnc34)CC2)cc1,.,.,11%,.,-11%,i
CC(=NN=C(C)c1ccc(O)cc1)c1ccc(O)cc1,-10%,-10,-1%,14%,0%,i
Cc1ccc2nc(NC(=O)CNS(=O)(=O)c3ccc(Br)s3)sc2c1,-12%,10,9%[38.3 µM],?,-1%,i
CCOC(=O)c1nnc2c(-c3ccc(Cl)cc3)c(C)nn2c1C,.,.,-1%,.,4%,i
COc1ccc(OC)c(NC(=O)c2nnn(CC(=O)Nc3ccc(C(C)C)cc3)c2N)c1,.,.,4%,.,.,.
